# PubChem BioAssay (NCI)
# Compounds without any hit were thinned out: in the full panel of roughly 79,000, 15% have a hit. Unmarked numbers belong to inactive results. Calls of active or inactive are those of the source. Cut-off read from the data, not from the text of the source: active = growth inhibition above about 70%; inactive = the rest.
# What was measured:
# [1] = NCI Yeast Anticancer Drug Screen. Data for the rad50 strain (AID 155);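 note: 0% = growth of vehicle-only cultures of the same strain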; details: S. cerevisiae rad50 strain growth inhibition, stronger effect = higher value
# Summary of the method: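 Vehicle-treated cultures provide the reference for the growth inhibition reported for compound-exposed, repair-deficient yeast.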
# [2] = NCI Yeast Anticancer Drug Screen. Data for the mec2-1 strain (AID 157); details: S. cerevisiae mec2-1 strain, stronger effect = higher value
# Summary of the method: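 Using mec2-1 yeast: add compound, measure growth, express inhibition versus vehicle-treated cultures.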
# [3] = NCI Yeast Anticancer Drug Screen. Data for the sgs1 mgt1 strain (AID 161);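 note: 0% = growth of cultures given vehicle only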; details: S. cerevisiae sgs1 mgt1 strain, stronger effect = higher value
# Summary of the method: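 Percent growth inhibition was derived by comparing compound-exposed mutant yeast with vehicle-exposed cultures. The strain carries alterations in DNA damage repair.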
# [4] = NCI Yeast Anticancer Drug Screen. Data for the cln2 rad14 strain (AID 165);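 note: 0% = growth equal to vehicle treated cultures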; details: S. cerevisiae cln2 rad14 strain, stronger effect = higher value
# Summary of the method: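 Yeast strain cln2 rad14, bearing defects in cell cycle control and DNA repair, serves as the test system; values reflect growth inhibition compared with vehicle.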
# [5] = NCI Yeast Anticancer Drug Screen. Data for the bub3 strain (AID 167); details: S. cerevisiae bub3 mutant strain, stronger effect = higher value
# Summary of the method: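 Mutant yeast screening strain plus compound; vehicle-treated cultures serve as the 0% inhibition reference.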
# [6] = NCI Yeast Anticancer Drug Screen. Data for the mlh1 rad18 strain (AID 175); details: S. cerevisiae mlh1 rad18 strain growth inhibition, stronger effect = higher value
# Summary of the method: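 Steps: expose repair-defective yeast to compound; measure growth; express inhibition against vehicle-treated controls.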
# [7] = at 5.0 µM (retest, dose inferred, filed as 0.5)
# [8] = at 50.0 µM (retest, dose inferred, filed as 5.0)
Compound,"growth inhibition [1, 7]","growth inhibition [1, 8]",growth inhibition ([1]; at 50.0 µM),"growth inhibition [2, 7]","growth inhibition [2, 8]",growth inhibition ([2]; at 50.0 µM),"growth inhibition [3, 7]","growth inhibition [3, 8]",growth inhibition ([3]; at 50.0 µM),"growth inhibition [4, 7]","growth inhibition [4, 8]",growth inhibition ([4]; at 50.0 µM),"growth inhibition [5, 7]","growth inhibition [5, 8]",growth inhibition ([5]; at 50.0 µM),"growth inhibition [6, 7]","growth inhibition [6, 8]",growth inhibition ([6]; at 50.0 µM)
CCCCOC(=O)c1ccc(S(=O)(=O)c2ccc(C(=O)OCCCC)cc2)cc1,3%,-6%,1.7%,3%,-3%,28.4%,5%,-18%,10%,5%,-11%,-13.1%,4%,-1%,77.7% (active),2%,-3%,11.1%
c1ccc(COc2ccc(C[P+](c3ccccc3)(c3ccccc3)c3ccccc3)cc2)cc1,97% (active),100% (active),99.3% (active),98% (active),100% (active),99.5% (active),99% (active),100% (active),99.7% (active),98% (active),98% (active),99.6% (active),99% (active),99% (active),99.5% (active),99% (active),99% (active),99.3% (active)
O=C1CCC(c2ccccc2)=NN1c1nc2ccccc2s1,5%,90% (active),98.3% (active),-3%,79% (active),99.2% (active),0%,85% (active),99.2% (active),-3%,83% (active),99% (active),-6%,95% (active),99.3% (active),4%,93% (active),99.5% (active)
N#CC(C(=O)C(=O)NC1C2CC3CC(C2)CC1C3)c1c(Cl)cccc1Cl (centres undefined),1%,7%,31.7%,-4%,-32%,19.8%,-1%,3%,21.2%,3%,5%,28.6%,-1%,5%,0.45%,-1%,5%,30.6%
CC1=CC(C)(C)Nc2cc(N)ccc21,-166%,-193%,50.5%,-49%,-65%,20.6%,-64%,-72%,43.8%,-54%,-82%,-35.5%,-74%,-85%,39.3%,-148%,-136%,54.5%
O=[N+]([O-])c1ccc(O)c(C2CCCCC2)c1,72% (active),98% (active),99.5% (active),67%,99% (active),99.2% (active),62%,99% (active),99.7% (active),64%,99% (active),99.5% (active),79% (active),98% (active),100% (active),87% (active),99% (active),99% (active)
CC(C)(C)SC(=O)C1(C)OC1c1ccc([N+](=O)[O-])cc1 (centres undefined),-6%,45%,53%,-4%,-3%,67.8%,-5%,51%,62.3%,5%,-2%,-20.8%,0%,13%,29.8%,-5%,49%,79.8% (active)
CCOC(=O)C1=C(c2ccccc2)OC(N)=C(C#N)C1c1ccc(C)cc1 (centres undefined),4%,25%,77.1% (active),0%,66%,89.5% (active),10%,64%,92.5% (active),-4%,29%,89% (active),1%,50%,80.1% (active),-2%,65%,85.9% (active)
Cc1ccnc(-c2cc(C)ccn2)c1,6%,96% (active),64%,-3%,98% (active),23.1%,-4%,57%,57.9%,-1%,95% (active),-46.7%,4%,91% (active),-3.15%,7%,98% (active),37.9%
CN(C)CCCCCNc1c2ccccc2nc2cccc([N+](=O)[O-])c12,73% (active),95% (active),90% (active),52%,97% (active),91.2% (active),29%,33%,89.2% (active),37%,62%,92.3% (active),23%,47%,89% (active),78% (active),96% (active),87.7% (active)
O=C(C=P(c1ccccc1)(c1ccccc1)c1ccccc1)c1ccc(Cl)cc1,5%,98% (active),98.8% (active),12%,99% (active),99.2% (active),19%,99% (active),99% (active),-10%,98% (active),98.7% (active),16%,99% (active),98.5% (active),-16%,99% (active),99% (active)
COc1ccc(Cc2nncc3ccccc23)cc1OC,-4%,84% (active),91.2% (active),1%,83% (active),96.5% (active),-3%,92% (active),95.3% (active),1%,83% (active),72.2% (active),1%,90% (active),96% (active),-4%,93% (active),95.7% (active)
CCC(C)OC(=S)S (centres undefined),4%,36%,42.9%,8%,44%,33.8%,-7%,26%,74.2% (active),1%,-4%,-20.8%,3%,59%,90.7% (active),15%,57%,85% (active)
CC1=NOC(=O)C1N=Nc1ccc(Br)cc1C (centres undefined),99% (active),95% (active),93% (active),100% (active),96% (active),94.6% (active),99% (active),94% (active),94.8% (active),99% (active),94% (active),92.8% (active),99% (active),96% (active),94.5% (active),99% (active),94% (active),90.5% (active)
Clc1ccccc1C=Nc1cccc2ccccc12,-10%,-24%,22.4%,-14%,-17%,32.4%,-9%,-1%,27.1%,18%,8%,13.9%,13%,-3%,35.8%,-33%,-54%,23.4%
[Ce+3].[Cl-].[O-]/N=C(\c1ccccc1)c1ccccn1.[O-]/N=C(\c1ccccc1)c1ccccn1.[O-]/N=C(\c1ccccc1)c1ccccn1,36%,66%,85.5% (active),28%,76% (active),85.4% (active),32%,75% (active),85.8% (active),29%,32%,76.7% (active),41%,95% (active),88.3% (active),39%,91% (active),86.2% (active)
CCCCCCCCN=C(N)c1ccc(C(=O)OCC2CCCCC2)cc1,98% (active),99% (active),99.6% (active),99% (active),100% (active),99.7% (active),99% (active),99% (active),99.7% (active),98% (active),99% (active),99.5% (active),98% (active),100% (active),99.6% (active),100% (active),100% (active),99.7% (active)
CS(=O)(=O)OCC(COS(C)(=O)=O)C(c1ccccc1)c1ccccc1Br (centres undefined),12%,34%,28.4%,7%,29%,36%,14%,47%,37.1%,16%,44%,13.1%,-1%,16%,5.4%,7%,51%,56.2%
